This test has as its system Vero E6 infected with SARS-CoV-2. The test can be described thus: inhibition of SARS-CoV-2 cytopathic effect; higher = more antiviral protection, active = above 15. To be noted: 48 h. Background: Cytopathic effects are the visible damage that an infection or toxin causes in cultured cells.

Data on 18 molecules can be found in the supplement of paper PMC13380429.

A number with no mark means an inactive call.

With `O=[N+]([O-])c1cc([N+](=O)[O-])c(/C=C/c2ccc(Cl)c(Cl)c2)cc1/C=C/c1ccc(Cl)c(Cl)c1`, the “inhibition of SARS-CoV-2 cytopathic effect” value (shortened to “inhibition”) is, setting by setting: (1 nM) 2%; (8.33 nM) 1.02%; (100 nM) -3.12%; (833.33 nM) -5.26%; (10000 nM) -2.22%.

In the case of `NC(=S)N/N=C/c1coc2ccccc2c1=O.[Cl][Cu][Cl]`, the “inhibition” value is, setting by setting: (1 nM) 0.84%; (8.33 nM) -0.38%; (100 nM) 1.98%; (833.33 nM) -0.55%; (10000 nM) 2.4%.

In the case of `CN(CCOc1ccc(NS(C)(=O)=O)cc1)CCc1ccc(NS(C)(=O)=O)cc1` [dofetilide], the “inhibition” value (1 nM) is -2.98%; the “inhibition” value (8.33 nM) was -1.43%; the “inhibition” value (100 nM) was -1.55%; the “inhibition” value (833.33 nM) is -0.28%; the “inhibition” value (10000 nM) was -0.36%.

As for `COc1cc(Br)c(S(=O)(=O)Nc2ccc(Cl)c(O[C@@H]3CCN(C)C3)c2)cc1OC`, the “inhibition” value reads like this: (1 nM) 1.45%; (8.33 nM) 1.7%; (100 nM) -0.06%; (833.33 nM) -0.33%; (10000 nM) -0.58%.

With `OC[C@H]1NCC[C@@H](O)[C@@H]1O` [fagomine], the “inhibition” value is, setting by setting: (1 nM) -1.09%; (8.33 nM) 1.34%; (100 nM) 1.02%; (833.33 nM) 2.42%; (10000 nM) 0.75%.

For `N=C(N)Nc1ccc(C(=O)Oc2ccc3cc(C(=N)N)ccc3c2)cc1` [nafamostat], the “inhibition” value is 1.66% (1 nM); 4.06% (8.33 nM); 4.33% (100 nM); 3.65% (833.33 nM); 4.81% (10000 nM).

Regarding `CCCn1cnc2c1c(=O)n(CCCCC(C)=O)c(=O)n2C` [propentofylline], the “inhibition” value is 0.84% (1 nM); 2.46% (8.33 nM); 1.32% (100 nM); 2.05% (833.33 nM); 0.29% (10000 nM).

For `CCNC(C)CN1CCc2c(c(=O)oc3ccccc23)C1` (stereo not given), the “inhibition” value by setting is: (1 nM) -2.32%; (8.33 nM) 0.86%; (100 nM) -0.83%; (833.33 nM) -0.78%; (10000 nM) -2.07%.

On to `COc1ccncc1C(=O)NC(=O)Nc1ccc(-c2ccccc2)c(C(F)(F)F)c1` [S1P1-agonist-III], for which the “inhibition” value (1 nM) was -0.34%; the “inhibition” value (8.33 nM) is -0.01%; the “inhibition” value (100 nM) was -0.43%; the “inhibition” value (833.33 nM) was -0.2%; the “inhibition” value (10000 nM) is -2.64%.

`CCCCc1ccc(O)cc1O` [rucinol]: the “inhibition” value runs as follows: (1 nM) -2.6%; (8.33 nM) -3.11%; (100 nM) 2.12%; (833.33 nM) -0.13%; (10000 nM) 0.4%.

Take `O=C(O)CN1C(=O)c2cccc3cccc(c23)C1=O` [alrestatin]: the “inhibition” value reads like this: (1 nM) 5.18%; (8.33 nM) 3.1%; (100 nM) 3.59%; (833.33 nM) 4.81%; (10000 nM) 1.83%.

Regarding `N[C@@H](Cc1c[nH]c2ccccc12)C(=O)O` [tryptophan], the “inhibition” value is -6.32% (1 nM); -7.31% (8.33 nM); -3.29% (100 nM); -4.07% (833.33 nM); -10.4% (10000 nM).

For the molecule `O=C(CNC(=O)c1cccc(C(F)(F)F)c1)N[C@@H]1CCN(Cc2ccc(Cl)cc2)C1` [teijin-compound-1], the “inhibition” value is -1.08% (1 nM); -0.19% (8.33 nM); 0.66% (100 nM); -1.99% (833.33 nM); -4.88% (10000 nM).

As to `CC(C)=CCC[C@](C)(O[C@@H]1O[C@H](CO)[C@@H](O)[C@H](O)[C@H]1O)[C@H]1CC[C@]2(C)[C@@H]1[C@H](O)C[C@@H]1[C@@]3(C)CC[C@H](O[C@@H]4O[C@H](CO)[C@@H](O)[C@H](O)[C@H]4O[C@@H]4O[C@H](CO)[C@@H](O)[C@H](O)[C@H]4O)C(C)(C)[C@@H]3CC[C@]12C` [ginsenoside-RD], the “inhibition” value runs as follows: (1 nM) -2.36%; (8.33 nM) -1%; (100 nM) 2.51%; (833.33 nM) 0.27%; (10000 nM) 0.18%.

In the case of `Cc1cc(Nc2ncc(Cl)c(Nc3ccccc3S(=O)(=O)C(C)C)n2)c(OC(C)C)cc1C1CCNCC1` [ceritinib], the “inhibition” value reads like this: (1 nM) -0.41%; (8.33 nM) 1.21%; (100 nM) 2.17%; (833.33 nM) -2.36%; (10000 nM) 58.8% (active).

Consider `C[C@@H]1CN(CC(=O)Nc2ccc3c(c2)Cc2cccc(-c4cc(=O)cc(N5CCOCC5)o4)c2S3)C[C@H](C)O1`, for which the “inhibition” value by setting is: (1 nM) -2.04%; (8.33 nM) 0.24%; (100 nM) 2.16%; (833.33 nM) 2.87%; (10000 nM) 35.7% (active).

Take `CNCCCCOc1ccccc1Cc1ccccc1` [bifemelane]: the “inhibition” value reads like this: (1 nM) -0.64%; (8.33 nM) 0.99%; (100 nM) 1.41%; (833.33 nM) -0.82%; (10000 nM) -1.85%.

As for `O=C1CC[C@@](c2ccccc2)(C2CCN(Cc3ccc(I)cc3)CC2)C(=O)N1` [iododexetimide], the “inhibition” value (1 nM) was 1.14%; the “inhibition” value (8.33 nM) was -0.02%; the “inhibition” value (100 nM) is -0.5%; the “inhibition” value (833.33 nM) was -1.35%; the “inhibition” value (10000 nM) was -6.84%.
